Only some compounds are listed: those with a hit (about 7.8% of all), similar ones and a draw of the others.
sEH inhibitor: soluble epoxide hydrolase inhibitors, primary screen, biochemical, human sEH; recombinant human sEH enzymatic activity assay; inhibition, % at 2 µM; hit rate 0.34% among 91,000; AID 707, 2007; in the data active = inhibition above about 80%
Target sequence (P34913 whole entry, looked up): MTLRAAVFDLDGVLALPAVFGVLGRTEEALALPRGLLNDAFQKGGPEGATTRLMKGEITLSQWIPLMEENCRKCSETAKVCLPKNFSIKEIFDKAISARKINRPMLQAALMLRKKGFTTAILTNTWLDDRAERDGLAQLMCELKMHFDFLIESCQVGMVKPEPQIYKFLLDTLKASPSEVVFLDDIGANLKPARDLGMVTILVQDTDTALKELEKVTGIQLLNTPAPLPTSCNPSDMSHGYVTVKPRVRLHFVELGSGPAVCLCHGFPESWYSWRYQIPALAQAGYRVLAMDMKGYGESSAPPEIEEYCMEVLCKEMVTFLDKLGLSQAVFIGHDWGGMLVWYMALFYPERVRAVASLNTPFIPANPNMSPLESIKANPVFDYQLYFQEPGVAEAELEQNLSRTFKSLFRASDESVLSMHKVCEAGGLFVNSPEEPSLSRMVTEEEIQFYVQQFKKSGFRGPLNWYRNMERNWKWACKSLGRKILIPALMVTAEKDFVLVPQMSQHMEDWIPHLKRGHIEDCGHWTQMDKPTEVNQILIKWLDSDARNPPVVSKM
PostGolgi yeast: phenotypic screen on post-Golgi transport, primary screen; post-Golgi transport phenotypic cell assay; inhibition, % at 10 µM; hit rate 0.9% among 98,000;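 also: yeast cells grown in 1536-well plates; yeast grown about 18 h at 30C before absorbance read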
PostGolgi ctrl: growth inhibition of yeast control strain, primary screen, counter-screen for post-Golgi transport modulator project | inhibition, % at 10 µM | hit rate 5% among 98,000 | efflux-deficient yeast background strain, growth absorbance A615, 16 h
Cav3 T inh: Cav3.2 calcium influx blockers – cell-based, Fluo-4 calcium fluorescence, FDSS, MLSMR library, primary screen. Voltage-dependent T-type calcium channel subunit alpha-1H (Homo sapiens), O95180. Cav3.2-expressing cells; active compounds read low. B-score at 10 µM. hit rate 4% among 100,000;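 active = single-dose well whose peak fluorescence ratio is a statistical outlier from its plate by either plate-standardised score or position-corrected B-score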
sEH act: soluble epoxide hydrolase activators, primary screen, biochemical, human sEH; hit rate 0.04% among 91,000; Bifunctional epoxide hydrolase 2 (Homo sapiens), P34913; AID 717, 2007; activation, % at 2 µM; purified human sEH enzymatic activity, activator screen; in the data active = activation above about 37%
* hit, by the source's call; . = no result given. Rule as the data show it, unless noted: active = inhibition above about 30%; inactive = the rest.

SMILES	sEH inhibitor	PostGolgi yeast	PostGolgi ctrl	Cav3 T inh	sEH act
CC(=O)Nc1cccc(-c2csc(Nc3cc(C)ccn3)n2)c1	1	1	31*	-3	0
COc1cccc(Nc2nc(NCC3CCCO3)c3ccccc3n2)c1 (stereo not given)	23	-5	8	-5.7*	-20
CCOc1ccc(-n2c(SCc3ccc(C#N)cc3)nnc2-c2cccnc2)cc1	-17	-5	4	-6.8*	15
COc1ccc(-c2nnc(SCC(=O)Nc3cc(F)ccc3C)o2)cc1	.	-20	9	-5.6*	.
C/C=C1\COC(C(=O)NCCN2CCCC2)(C(F)(F)F)C=C1C=C1CCCCC1 (stereo not given)	.	.	.	-2.6	.
COc1ccc(C(CC(=O)Nc2ccc(F)cc2)c2ccccc2)cc1 (stereo not given)	0	1	17	-6.2*	0
CCOc1ccccc1NC(=O)CSc1nnc(Cc2cccn2C)n1-c1ccc(F)cc1	-4	9	5	-9.3*	3
O=C(NCCCN1CCCC1=O)c1cccs1	.	2	9	.	.
COc1ccc(C(=O)c2ccccc2)c(O)c1	0	-6	-1	-1.2	-1
Cc1nnc(SCC(=O)N2CC(=O)Nc3ccccc32)n1-c1ccccc1	.	6	10	-0.4	.
COCCn1c(SCC(=O)N2CCCC2)nnc1C(C)C	-9	2	9	0.021	8
O=C(Nc1ccc(Cl)cc1)C1=Cc2cc(Cl)ccc2OC1	12	-2	19	0.58	-10
CC(C)CC1(C(=O)NCc2cc(F)cc(C(F)(F)F)c2)C=CCN1C(=O)c1ccccc1 (stereo not given)	.	.	.	-1.4	.
Cc1cc(C)c(S(=O)(=O)c2ccccc2)c(OC(=O)c2cc(F)c(F)cc2Cl)n1	5	-3	1	0.056	-4
CCC(Sc1nc2ccccc2s1)C(=O)Nc1cc(C)on1 (stereo not given)	8	.	.	-2.6	-8
CC(C)(C)C(=O)Nc1sc2c(c1C#N)CCCCC2	-4	.	.	0.017	4
O=C(O)CCNC(=O)c1ccc(Br)o1	.	-1	7	-0.28	.
CC1Cc2ccccc2N1C(=O)CSc1ccccc1 (stereo not given)	4	-2	10	-1.2	-2
Cc1nn(Cc2cccc(C(=O)NC(C)c3ccc(C(C)(C)C)cc3)c2)c(C)c1[N+](=O)[O-] (stereo not given)	1	51*	3	-1.8	1
OCCOCCn1c2ccccc2c2ccccc21	.	-3	-12	.	.
O=C(Nc1nc2cc(Cl)ccc2s1)C1CCCN(S(=O)(=O)c2cccc3cccnc23)C1 (stereo not given)	18	2	36*	-0.32	-19
CCc1cc(-c2n[nH]c(C)c2Oc2ccc(C(C)C)cc2)c(O)cc1O	4	-6	87*	-0.037	-4
CC(=O)N=c1sc2cc(C)ccc2n1C	-3	12	9	0.34	3
C=CCOc1ccc(C(=O)N(Cc2ccc(N(C)C)cc2)C2CCS(=O)(=O)C2)cc1 (stereo not given)	-9	7	5	-0.85	8
Nc1c(C(=O)C2CC2)sc2nc(-c3cccs3)cc(C(F)(F)F)c12	10	3	-4	-7.9*	-8
SMILES	sEH inhibitor	PostGolgi yeast	PostGolgi ctrl	Cav3 T inh	sEH act
CCOC(=O)COc1ccc(/C=C/[N+](=O)[O-])c(OCC(=O)OCC)c1	-2	-5	5	-1.2	3
CCCCNC(=O)Nc1nnc(-c2ccc(OCC)cc2)o1	0	10	9	-0.88	-1
Cn1c(=O)c2nc(NCc3ccccc3)cnc2n(C)c1=O	-7	35*	-1	.	9
O=C(Nc1cnc2sccn2c1=O)c1ccc(Cl)cc1Cl	-1	-3	32*	-0.042	-1
O=C1CC(c2nc3ccccc3[nH]2)CN1c1cccc(C(F)(F)F)c1 (stereo not given)	.	.	.	-5.4*	.
CCN(CC)S(=O)(=O)c1ccc2[nH]c(=O)[nH]c2c1	.	0	0	0.081	.
Cc1ccc(Oc2c(C=O)c3ccccc3n2C)cc1	-8	7	33*	-1.2	11
Cc1occc1-c1nnc(SCC(=O)N(C)CCC#N)n1N	3	-1	0	0.67	-2
O=C(CN(C(=O)CCC(=O)Nc1nccs1)c1ccc(F)c(Cl)c1)NCc1ccco1	.	2	2	.	.
c1ccc(CN2c3ccccc3-c3nc4ccccc4n3C2c2ccccn2)cc1 (stereo not given)	-3	9	43*	-6.6*	5
CCOCCCNC(=O)C(c1ccc(Cl)cc1)N1CCC2(CC1)OCCO2 (stereo not given)	-6	-4	1	1.7	6
O=c1[nH]c(CSc2nnc(COc3ccccc3)n2-c2ccccc2)nc2ccccc12	-3	-3	25	-3.9*	4
O=S(=O)(Nc1cccnc1)c1ccc(Cl)cc1	4	-1	8	0.21	-4
COc1ccc(C2=NOC(C(=O)Nc3cc(C)on3)C2)cc1 (stereo not given)	13	4	35*	0.45	-14
COc1cccc(C(=O)NCCn2ccc3ccccc32)c1	.	-7	40*	-0.45	.
C=CCn1c(CSc2nc3ccccc3s2)nnc1SCC(=O)NCc1ccccc1	15	-3	15	-4.3*	-15
COc1ccc(C2CC(=O)C(C=NCCCN3CCOCC3)=C(O)C2)cc1 (stereo not given)	0	-4	39*	0.41	2
COc1cccc(C2=CC(=O)CC(c3ccco3)C2)c1 (stereo not given)	.	.	.	-0.36	.
Cn1cccc1Cc1nnc(SCC(=O)Nc2cccc(Cl)c2)n1-c1ccc(F)cc1	.	0	13	-10*	.
CCSc1nnc(NC(=O)c2cc(C)on2)s1	6	1	33*	0.35	-6
Cc1cc2oc(C(=O)N(Cc3ccccc3)C3CCS(=O)(=O)C3)cc(=O)c2cc1Cl (stereo not given)	0	-1	5	-0.8	1
O=C(CCCN1C(=O)c2cccnc2C1=O)N1CC(=O)N(CCc2ccccc2)C(=O)C1	-4	7	-1	-0.41	2
CC(=O)Oc1ccccc1-c1nc(C)nc(N(C)C(C)=O)n1	.	4	9	-0.99	.
O=C(Nc1ccc2nc(SCc3ccc(Cl)cc3)sc2c1)c1ccccc1C(=O)N1CCOCC1	-6	-5	33*	-1.1	8
c1ccc(CSc2nnnn2-c2ccc3c(c2)OCCO3)nc1	-2	4	-1	1.5	1
SMILES	sEH inhibitor	PostGolgi yeast	PostGolgi ctrl	Cav3 T inh	sEH act
O=C(c1ccc(Cl)cc1)C1CCN(C(=O)C2CC2)CC1	-5	23	19	0.81	4
Cc1ccc(C2CC(c3ccccc3)=NN2C(=S)Nc2ccccc2)o1 (stereo not given)	7	29	14	-7.5*	-6
Nc1ccc(Sc2cnn(-c3ccccc3)c(=O)c2Cl)cc1	-14	9	40*	-0.7	16
COC(=O)c1ccccc1NC(=O)c1ccc(COc2cc(C)cc(C)c2)o1	-16	9	31*	-3.1	19
c1ccc2[nH]c(SN3CCOCC3)nc2c1	-5	10	26	-0.0072	4
COc1ccccc1-c1nnc(SCC(=O)Nc2ccc(S(N)(=O)=O)cc2)n1C	-8	4	13	0.59	4
